Sampled rows, rich in hits. Any-hit rate of the full collection: about 5.7%.
ATXN viability: reduces viability in counter-screen for ATXN expression inhibitors; S2 cells (HEK-293 line with an ATXN2-luciferase reporter) viability, CellTiter-Fluor protease fluorescence, 24 h; Potency, µM (series often up to 56.7 µM), actives largely listed as cytotoxic; 400,000 tested, 0.49% active; note: nearly all actives have a fitted effect of over 40% in size
HepG2 viability: HepG2 cytotoxicity, counter-screen for TGF-b inhibitors; HepG2 CAGA-GFP viability, ATP luminescence, 18 h; Potency, µM (series often up to 46.1 µM), most hits filed as cytotoxic; 410,000 tested, 0.76% active; AID 588856
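HepG2 CAGA-GFP cells (1000/well, DMEM with 1% FBS) received compound, then TGF-beta at 500 pg/mL final, and were incubated 18 hours at 37 degrees C. Viability was read by CellTiter-Glo luminescence. Media-only wells were set as complete cell-killing and DMSO as no toxicity.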
ATXN2 expr inh: ATXN2 expression inhibition. HEK-293 ATXN2-luciferase reporter, luminescence, 24 h. Potency, µM (doses to about 57 µM), usual class: inhibitors. 360,000 tested, 0.72% active. AID 1745845; note: nearly all actives have a fitted effect of over 55% in size
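qHTS (up to 57 uM final) was run with 24 h compound exposure of reporter cells at 37 °C. Each well was multiplexed: SteadyGlo luminescence measured ATXN2-luciferase expression after a fluorogenic Gly-Phe-AFC viability readout (25 uM final).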
TGFb SMAD3 inh: TGF-b pathway inhibition; AID 588855; Potency, µM (titrated, usually from 46.1 µM), usual class: inhibitors; HepG2 CAGA-GFP TGF-b/SMAD3 reporter, GFP fluorescence, 18 h; TGF-beta stimulated, 500 pg/mL final; 410,000 tested, 1.2% active; note: nearly all actives have a fitted effect of over 65% in size
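HEPG2 CAGA-GFP cells (1000/well, DMEM with 1% FBS) were pre-incubated 2 h at 37 degrees C, given compound by pin tool, then stimulated with TGF-beta at 500 pg/mL final for 18 h before per-cell GFP fluorescence imaging.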
IL1B secr inh: inflammasome signaling inhibition, IL-1 beta readout; THP-1 LPS/ATP IL-1B secretion, AlphaLISA, 16 h; active compounds read low; activity change, % at 57.5 µM; 360,000 tested, 4.7% active; AID 743279; in the data active = activity change below about -50%; inconclusive = mostly about -30% to -49%
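THP-1 cells pretreated 1 hr with compounds (up to 57.5 uM final), then stimulated with LPS (250 ng/mL final) plus ATP (1.25 mM final); secreted IL-1B measured by AlphaLISA after 16 hr, decreased signal indicating inhibition.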
Hits are given with their value; i = inactive; ? = inconclusive; nt = no result given; ! = a repeat was not active; [ ] = another dose, or the depositor's remark. Unless noted, calls come from the whole dose curve; as a rule, active = well fitted curve in the direction sought with a large enough effect; inconclusive = small, poorly fitted or top-dose-only effect, or another doubt; inactive = no such curve, though single readings can be large; an effect the other way counts as inactive or inconclusive.

SMILES | ATXN viability | HepG2 viability | ATXN2 expr inh | TGFb SMAD3 inh | IL1B secr inh
CCc1cccc(C)c1NC(=O)CN(C)Cc1ccc(Br)cc1 | i | i | i | i | -57
COc1cc(-c2cnc3ccccc3c2)cc2c1OCCN(S(=O)(=O)C[C@]13CC[C@H](CC1=O)C3(C)C)C2 | i | nt | nt | nt | nt
CCCCCCCNC(=O)C1(CC2CC(c3cccc(Br)c3)=NO2)CCN(C(=O)Cc2ccc(F)cc2)CC1 (stereo unspecified) | i | i | i | i | -59
CC(=O)c1ccc(NC(=O)c2c3c(nc4ccccc24)C(=O)N(C2CCCCC2)C3)cc1 | nt | i | nt | i | nt
CCOCCCNC(=O)NC(C)c1c(-n2cccc2)sc2c1CCN(CC)C2 (stereo unspecified) | nt | i | nt | ? | nt
CC(C)CCNC(=O)CN1C(=O)CCn2nc(-c3cn(C)c4ccccc34)cc21 | i | i | i | i | nt
Cc1ccccc1-n1ncc2c(SCC(=O)NC3CCCC3)ncnc21 | i | i | i | ? | -71
C[n+]1ccc(/C=C/c2ccccc2O)c2ccccc21 | ? | i | i | i | -56.3
COc1ccccc1Cc1nc2ccccc2nc1SCC(=O)N1CCC(C)CC1 | ? | i | i | 15.8µM | nt
CC(=O)c1cnc(N(C)C)s1 | i | i | i | i | i
COC(=O)N1C(=O)[C@@](c2ccc(OC)cc2)(C(C)C)N1C(=O)OC | ? | i | i | ? | -101
O=C(O)c1cccnc1C(=O)N1CCc2c([nH]c3ccccc23)C1C(F)(F)F (stereo unspecified) | i | i | i | i | i
COc1ccc(C(C(=O)NC2CCCCC2)N(C(=O)Cc2c[nH]c3ccccc23)c2ccccc2C)cc1OC (stereo unspecified) | ? | i | i | i | -60.5
Cc1ccc(CN2CCC(CNC(=O)Nc3ccccc3F)CC2)cc1 | i | i | i | i | -53
Fc1ccc(Nc2nc(N3CCOCC3)c3ccccc3n2)cc1 | i | i | i | ? | -78
CCOc1cc(/C=N/Nc2nc(-c3cccc(S(=O)(=O)N4CCCC4)c3)cs2)ccc1O | nt | i | ? | ? | -83
COc1ccc(/C=N/Nc2nnc(-c3ccccc3)c(=O)[nH]2)cc1 | i | i | i | i | -71
COc1cccc(C(=O)N/N=C(/c2ccccc2)c2ccccn2)c1 | 10µM | i | 4µM | ? | -52
CNc1ccc(C=O)cc1Br | nt | i | nt | i | nt
CCCCCCCCCC[n+]1ccc(/C=C/c2c[nH]c3ccccc23)cc1 | nt | 15.8µM | nt | i | nt
CCCCc1c(-c2ccc(OC)cc2)ncn1CCc1ccccc1OC | nt | nt | ? | nt | -113.7
COc1ccc(/C(C)=C/C(=O)O)c(OC)c1 | i | nt | i | nt | nt
CCOc1ccc(C2NC(=O)Cc3cc(OC)c(OC)cc32)cc1 (stereo unspecified) | i | i | i | i | i
COc1ccc(CN2CCC3(CCC(CNC(=O)c4ccco4)O3)CC2)c(OC)c1C (stereo unspecified) | i | nt | nt | nt | nt
CCOC(=O)c1cc(-c2ccccc2)n(CCCC(=O)Nc2ccc(C)cc2C)c1C | nt | i | nt | i | nt
SMILES | ATXN viability | HepG2 viability | ATXN2 expr inh | TGFb SMAD3 inh | IL1B secr inh
O=C(Cc1ccccc1)NC1CC(=O)N(c2ccccc2)C1 (stereo unspecified) | nt | i | nt | i | nt
COc1ccc(NC(=O)CCCc2nnc3n(C(C)C)c(=O)c4sccc4n23)cc1Cl | nt | i | nt | i | nt
CCOC(=O)/C(=C/C=C1\Sc2cc(OCC)c(OCC)cc2N1CC)C(C)=O | ? | i | i | i | i
Cc1ccc(-c2cn3nc(N4CCCC(C(=O)NCc5ccc(F)cc5)C4)sc3n2)cc1 (stereo unspecified) | nt | i | nt | i | nt
COc1ccc(-c2cnc(N)nc2-c2ccc(OCc3ccccc3)cc2O)cc1 | i | i | i | 13µM | ?
CCCCCNCc1ccc(Br)cc1 | i | i | i | i | ?
CN1CCN(c2nc3ccccc3nc2C(C#N)S(=O)(=O)c2ccccc2)CC1 (stereo unspecified) | i | i | nt | 7.94µM | ?
CCc1oc(C(=O)OC)cc1CSC(=N)N | i | 16µM | i | i | -87
CCC1Oc2ccccc2N(CC(=O)NCc2ccccc2)C1=O (stereo unspecified) | nt | i | nt | i | nt
CC1c2ccccc2CN1NC(=O)c1ccc(Cl)c(S(N)(=O)=O)c1 (stereo unspecified) | i | nt | i | nt | nt
COc1ccc(CNC(=O)c2ccc(-c3nc(CSc4ccccc4)c(C)o3)cc2)cc1OC | i | i | i | i | nt
Cc1nn(CC(O)CN2c3ccccc3Sc3ccccc32)c(C)c1Br (stereo unspecified) | i | i | i | 13µM | i
Fc1c(F)c(F)c(N/N=C/c2c[nH]c3ccccc23)c(F)c1F | ? | i | i | ? | -87.2
C/C(=N\Nc1nc2ccccc2nc1C)c1ccccc1O | ? | i | i | i | i
CCOc1ccc(NS(=O)(=O)c2cnc(Cl)c(Cl)c2)cc1 | ? | i | i | ? | -99
COc1ccc(C2C(C#N)=C(SCC(=O)Nc3ccc(C)cc3)NC3=C2C(=O)CC(C)(C)C3)cc1 (stereo unspecified) | ? | i | i | ? | -57
CCN1C(=NCCCCO)N[C@@H](c2cccc(F)c2)C(C(=O)OC)=C1C | i | i | i | i | i
Cc1ccc(NC(=O)c2oc3ccccc3c2NC(=O)C23CC4CC(CC(C4)C2)C3)cc1 | i | i | i | i | nt
Cc1n[nH]c(C)c1N1C(=O)c2cccc3c(Br)ccc(c23)C1=O | nt | i | i | i | -107
Cc1cc(=O)[nH]c(/N=C(\N)Nc2ccc3c(c2)OCCO3)n1 | i | i | i | i | i
COc1cccc(NC(=O)Cc2ccccc2)c1 | i | i | i | i | i
CC(CCc1ccccc1)NC(=O)CN(C)Cc1ccccc1F (stereo unspecified) | i | i | i | i | -73.9
Clc1ccc[n+](CCCCC[n+]2cccc(Cl)c2)c1 | nt | i | nt | i | nt
COC(=O)[C@@]12C[C@@H](CC(=O)NCCCCc3ccccc3)C(=O)N(Cc3ccc4c(c3)OCO4)C1=CCC(C)(C)C2 | nt | nt | nt | nt | -76
Cc1ccc(NC(=O)CC(=O)Nc2ccc(C)c(C)c2)cc1C | i | i | i | i | i
SMILES | ATXN viability | HepG2 viability | ATXN2 expr inh | TGFb SMAD3 inh | IL1B secr inh
COc1ccc(C2/C=C\CN(CC(C)C)C(Cc3ccccc3)C(=O)N2Cc2ccc(F)cc2)cc1 (stereo unspecified) | nt | i | nt | i | nt
Cc1noc(/C=C/c2ccco2)c1S(=O)(=O)N1CCC(C(=O)Nc2ccc(F)c(Cl)c2)CC1 | nt | i | nt | 2.5µM | nt
OC1(c2ccccc2)CCNCC1 | i | nt | i | nt | nt
Cc1ccc2nc(N(CCN(C)C)C(=O)/C=C/c3cccs3)sc2c1 | ? | i | i | i | ?
CCOc1ccccc1CNCc1ccc(F)cc1 | i | i | i | i | -51
CN(CCO)C(=O)c1cn(C2CCN(Cc3c(F)cccc3Cl)CC2)nn1 | i | nt | nt | nt | nt
C/C(=N\NC(=O)c1ccc(Cl)cc1)c1cccc(NC(=O)c2cccnc2)c1 | i | i | i | i | -66
Cc1ccc(OCC(=O)Nc2ccc3nc(SCC(=O)N4CCOCC4)sc3c2)cc1C | nt | i | nt | ? | nt
Oc1ccc(/C=N/NC(=S)Nc2cccnc2)c(O)c1O | ? | i | i | i | i

Source: PubChem BioAssay (National Center for Advancing Translational Sciences (NCATS))
